Measured values from PubChem BioAssay (NCATS).
Several values for one entry are separate records, joined by “and”; a condition that tells them apart may be missing. Equal entries are not always repeated. Records with an inconclusive call do not appear. Some structures have more than one record in an assay (separate samples or runs), and their calls can disagree. Activity calls are given as the source filed them. Unless noted, calls come from the whole dose curve; as a rule, active = well fitted curve in the direction sought with a large enough effect; inconclusive = small, poorly fitted or top-dose-only effect, or another doubt; inactive = no such curve, though single readings can be large; an effect the other way counts as inactive or inconclusive.

Experiments:
[1] = NS1 protein of Zika virus - qHTS assay to identify small molecule inhibitors in human HEK 293 cells (AID 1347053); note: nearly all actives have a fitted effect of over 55% in size; note: potency is the fitted concentration of half-maximal effect
Outline: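 Inhibition of NS1 expression was scored in HEK 293 cells given compound 1 h ahead of MR766 virus (MOI = 0.5). Following 24 h at 37 C, two anti-NS1 antibodies generated a TR-FRET signal, scaled between uninfected and infected controls.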

[2] = qHTS for Inhibitors of the Functional Ribonucleoprotein Complex (vRNP) of Lassa (LASV) Arenavirus: LASV Primary Screen - GLuc reporter signal (AID 1347082; calls by dose curve; tested in HEK293 reporter line; note: nearly all actives have a fitted effect of over 60% in size; note: potency is the fitted concentration of half-maximal effect)
[3] = qHTS for Inhibitors of the Functional Ribonucleoprotein Complex (vRNP) of Lassa (LASV) Arenavirus: Viability assay - alamar blue signal for LASV Primary Screen (AID 1347083; calls by dose curve; tested in HEK293 reporter line; note: nearly all actives have a fitted effect of over 80% in size; note: potency is the fitted concentration of half-maximal effect)
[4] = qHTS for Inhibitors of the Functional Ribonucleoprotein Complex (vRNP) of Lymphocytic Choriomeningitis Arenaviruses (LCMV): Viability assay - alamar blue signal for LCMV Primary Screen (AID 1347085; calls by dose curve; tested in HEK293 reporter line; note: nearly all actives have a fitted effect of over 80% in size; note: potency is the fitted concentration of half-maximal effect)
[5] = target: Nucleoprotein (Lymphocytic choriomeningitis virus (strain Armstrong)) (UniProt P09992); experiment: qHTS for Inhibitors of the Functional Ribonucleoprotein Complex (vRNP) of Lymphocytic Choriomeningitis Arenaviruses (LCMV): LCMV Primary Screen - GLuc reporter signal (AID 1347086; calls by dose curve; note: nearly all actives have a fitted effect of over 70% in size; note: potency is the fitted concentration of half-maximal effect)
[6] = qHTS of pediatric cancer cell lines to identify multiple opportunities for drug repurposing: Primary screen for TC32 cells (AID 1347089); note: nearly all actives have a fitted effect of over 60% in size; note: potency is the fitted concentration of half-maximal effect
Outline: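 A viability screen of TC32 cells was run over 48 h, with primary MIPE doses spanning 0.78 nM–46 µM and NPC doses 0.59 nM–46 µM. ATP luminescence (CellTiter-Glo) served as the read-out.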

[7] = qHTS of pediatric cancer cell lines to identify multiple opportunities for drug repurposing: Primary screen for DAOY cells (AID 1347090); note: nearly all actives have a fitted effect of over 55% in size; note: potency is the fitted concentration of half-maximal effect
Outline: (§1)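 Viability measured as metabolically active cells via CellTiter-Glo luminescence following 48 hours of compound exposure, 11-point dilutions in confirmatory testing. 500-1,000 cells/well plated 5 hours before dosing; controls were DMSO and 2.3 µM bortezomib.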

[8] = qHTS of pediatric cancer cell lines to identify multiple opportunities for drug repurposing: Primary screen for SJ-GBM2 cells (AID 1347091); note: potency is the fitted concentration of half-maximal effect
Outline: as §1

[9] = qHTS of pediatric cancer cell lines to identify multiple opportunities for drug repurposing: Primary screen for A673 cells (AID 1347092); note: nearly all actives have a fitted effect of over 45% in size; note: potency is the fitted concentration of half-maximal effect
Outline: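 Titration-based qHTS on A673 cells: MIPE compounds spanned 11 points (0.78 nM to 46 µM final), NPC compounds 8 points (0.59 nM to 46 µM final). Viability after 48 h was measured by ATP luminescence.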

[10] = qHTS of pediatric cancer cell lines to identify multiple opportunities for drug repurposing: Primary screen for BT-37 cells (AID 1347094); note: potency is the fitted concentration of half-maximal effect
Outline: (§2)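 Plated cells (500-1,000 per well, growth media) were allowed to settle for 5 hours, treated with compound dilutions for 48 hours, then lysed with CellTiter-Glo for 15 min at room temperature before luminescence reading.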

[11] = qHTS of pediatric cancer cell lines to identify multiple opportunities for drug repurposing: Primary screen for NB-EBc1 cells (AID 1347095); note: potency is the fitted concentration of half-maximal effect
Outline: as §2

[12] = qHTS of pediatric cancer cell lines to identify multiple opportunities for drug repurposing: Primary screen for U-2 OS cells (AID 1347096); note: nearly all actives have a fitted effect of over 50% in size
Outline: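 Viability after 48 h compound treatment at 37C, 500-1,000 cells/well, read as ATP luminescence with CellTiter-Glo. Primary screens used 11-point (MIPE, 0.78 nM-46 µM) or 8-point (NPC, 0.59 nM-46 µM) final concentrations; follow-up screens used 11-point dilutions.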

[13] = qHTS of pediatric cancer cell lines to identify multiple opportunities for drug repurposing: Primary screen for SK-N-SH cells (AID 1347098); note: nearly all actives have a fitted effect of over 65% in size; note: potency is the fitted concentration of half-maximal effect
Outline: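 Cells (500-1,000/well) rested 5 h, then received compounds for 48 h; metabolically active cells were measured by CellTiter-Glo luminescence. Final concentrations spanned up to 46 µM (MIPE, 11-point) or 0.59 nM-46 µM (NPC, 8-point) in primary screens, 11-point in follow-ups.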

[14] = qHTS of pediatric cancer cell lines to identify multiple opportunities for drug repurposing: Primary screen for NB1643 cells (AID 1347099); note: nearly all actives have a fitted effect of over 50% in size; note: potency is the fitted concentration of half-maximal effect
Outline: as §2

[15] = qHTS of pediatric cancer cell lines to identify multiple opportunities for drug repurposing: Primary screen for SK-N-MC cells (AID 1347093); note: potency is the fitted concentration of half-maximal effect
Outline: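 Metabolically active cells were quantified by ATP-dependent luminescence (CellTiter-Glo, 15 min at room temperature) following 48 h treatment. Cells had been plated at 500-1,000 per well and settled for 5 h beforehand.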

[16] = qHTS of pediatric cancer cell lines to identify multiple opportunities for drug repurposing: Primary screen for Saos-2 cells (AID 1347097); note: nearly all actives have a fitted effect of over 40% in size; note: potency is the fitted concentration of half-maximal effect
Outline: as §2

Measured: Potency

Chain of Nucleoprotein (Lymphocytic choriomeningitis virus (strain Armstrong)) (P09992 whole entry, looked up): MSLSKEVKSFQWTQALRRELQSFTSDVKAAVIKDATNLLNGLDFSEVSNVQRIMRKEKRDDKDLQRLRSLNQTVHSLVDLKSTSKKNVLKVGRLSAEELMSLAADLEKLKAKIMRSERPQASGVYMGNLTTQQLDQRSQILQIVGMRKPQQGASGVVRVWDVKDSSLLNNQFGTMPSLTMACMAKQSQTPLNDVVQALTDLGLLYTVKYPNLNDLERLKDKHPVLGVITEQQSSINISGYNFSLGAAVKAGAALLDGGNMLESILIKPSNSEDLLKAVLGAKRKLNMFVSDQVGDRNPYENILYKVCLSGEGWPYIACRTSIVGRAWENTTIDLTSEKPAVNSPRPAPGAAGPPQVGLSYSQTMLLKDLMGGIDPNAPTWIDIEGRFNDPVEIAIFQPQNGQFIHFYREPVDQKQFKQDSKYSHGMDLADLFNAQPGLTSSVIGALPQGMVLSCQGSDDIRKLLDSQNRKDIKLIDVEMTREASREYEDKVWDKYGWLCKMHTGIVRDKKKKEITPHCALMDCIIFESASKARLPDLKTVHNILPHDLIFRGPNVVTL

CNC(C)Cc1ccccc1OC (stereo unspecified)
not listed: [15] | [16]
inactive: all other assays above

C[C@]12CC[C@H]3[C@@H](CC=C4C[C@@H](O)CC[C@@]43C)[C@@H]1CC[C@@H]2O
not listed: [12]
inactive: all other assays above

COc1cc(C[C@@H](C)N)c(OC)cc1Br
not listed: [12]
inactive: all other assays above

COc1cc(N)c(Cl)cc1C(=O)NC1CN2CCC1CC2 (stereo unspecified)
not listed: [7]
inactive: all other assays above

ClC1=C(Cl)C2(Cl)C(CBr)CC1(Cl)C2(Cl)Cl (stereo unspecified)
not listed: [7]
inactive: all other assays above

O=C(N[C@H]1N=C(c2ccccc2F)c2cccc3c2N(CC3)C1=O)c1cc2ccccc2[nH]1
not listed: [7]
inactive: all other assays above

O=C(CCCCl)c1ccc(F)cc1
not listed: [7]
inactive: all other assays above

C[C@@H]1C[C@@H]([C@H](O)CC2CC(=O)NC(=O)C2)C(=O)[C@@H](C)C1
active: [2] 968 nM | [3] 158 nM and 432 nM | [4] 1090 nM | [5] 1370 nM | [6] 664 nM and 523 nM | [7] 1.06 µM and 1.18 µM | [8] 266 nM and 235 nM | [9] 668 nM and 372 nM | [15] 84.1 nM and 74.3 nM | [10] 437 nM and 385 nM | [11] 841 nM and 3.32 µM | [16] 1870 nM | [13] 4.86 µM and 8.57 µM | [14] 296 nM
inactive and 93.5 nM (active): [1]

CCC1(CC)C(=O)NC(=O)NC1=O
not listed: [15] | [16]
inactive: all other assays above

CC1N=C(N)OC1c1ccccc1 (stereo unspecified)
not listed: [7] | [14]
inactive: all other assays above

CCC1(c2ccccc2)CCC(=O)NC1=O (stereo unspecified)
not listed: [12] | [16]
inactive: all other assays above

COc1ccc2[nH]cc(CCN(C(C)C)C(C)C)c2c1
active: [13] 36.1 µM
not listed: [12]
inactive: all other assays above

CC(CC(C#N)(c1ccccc1)c1ccccc1)N(C)C (stereo unspecified)
not listed: [8] | [10] | [13] | [15] | [16]
inactive: all other assays above

NC1(c2ccccc2)CCCCC1
active: [9] 30.3 µM
not listed: [15]
inactive: all other assays above

C[C@]12CC[C@H]3[C@@H](CCC4=CC(=O)CC[C@@H]43)[C@@H]1CC[C@@H]2O
not listed: [12] | [13]
inactive: all other assays above

CC[C@H]1C[C@H]2[C@@H]3CCC4=CC(=O)CC[C@@H]4[C@H]3CC[C@]2(C)[C@H]1O
not listed: [12] | [13] | [15]
inactive: all other assays above

Cc1nc2ccccc2c(=O)n1-c1ccccc1Cl
not listed: [12] | [13] | [16]
inactive: all other assays above

COc1cc(CC(C)N)cc2c1OCO2 (stereo unspecified)
not listed: [9] | [12]
inactive: all other assays above
